From PubChem BioAssay
A350 fluor: compounds fluorescent in Alexa 350 spectral region | actives 11% (n = 59,000) | max dye-equivalent concentration, M | Compound autofluorescence, 340/450 nm, Alexa 350 dye-equivalents; active compounds read high; in the data active = max dye-equivalent concentration above about 10 nM; inconclusive = mostly about 1.1 nM to 9.6 nM
AID923: qHTS Assay for Allosteric/Competitive Inhibitors of Caspase-1: Spectroscopic Profiling in AFC Spectral Region | compound fluorescence, AFC spectral region (405/520 nm) | Potency, µM (doses to about 57.5 µM), for inactives: at the top dose fluorescence increase, usual class: activators | AID 923, 2007 | actives 1.1% (n = 75,000); also: potency is read from the fitted curve at half-maximal effect; 0% is about no effect
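Titrations up to 57 uM read every 20 sec for 3 min (405/520 nm) with 50 nM caspase 1 and 5 uM Ac-WEHD-AFC, pH 7.5 HEPES buffer. Fluorescence-vs-time intercept gave baseline, scaled against on-plate AFC standard.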
GBA activity: alters purified human glucocerebrosidase activity. purified enzyme, resorufin glucoside fluorescence (screen aimed at inhibitors), 20 min. P04062. actives 1.1% (n = 48,000). Potency, µM; in the data active = potency below about 15 µM; inconclusive = mostly about 16 µM to 33 µM;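 also: potency is read from the fitted curve at half-maximal effect; the screen sought inhibitors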
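Compounds titrated against 0.2 nM normal enzyme, 30 uM resorufin beta-D-glucopyranoside substrate, citrate/phosphate buffer with taurocholate and tween-20, pH 5.9. Reaction ran 20 min at room temperature; fluorescence (Ex 548/Em 600) gave AC50.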
HSD17B inhib: blocks hydroxysteroid 17-beta dehydrogenase activity; recombinant HSD17B10, NADH fluorescence kinetic; Potency, µM (titrated, usually from 57.1 µM), for inactives: at the highest dose activity change, negative = inhibition, hits mostly inhibitors; actives 7.6% (n = 75,000);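 also: the protocol describes HADH2 (HSD17B10) and not the HSD17B4 of the title; potency is read from the fitted curve at half-maximal effect; % is scaled to controls: 0 for no effect and ±100 for the full control effect; nearly all actives have a fitted effect of over 70% in size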
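Enzyme plus compound, 15 min room temperature; substrate mix added (NAD+ 1 mM, beta-hydroxybutyryl-CoA 90 uM final); plates read kinetically for NADH fluorescence. HADH2 was His-tagged, E. coli-derived, 20 nM.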
HADH2 inhib: inhibitors of human HADH2 dehydrogenase | AID 886 | Q99714 | recombinant HADH2, NADH fluorescence, beta-hydroxybutyryl-CoA | Potency, µM (doses to about 57.1 µM), without a hit: at the highest dose activity change, negative = inhibition, most hits filed as inhibitors | actives 3.4% (n = 73,000); also: potency is read from the fitted curve at half-maximal effect; % is scaled to controls: 0 for no effect and ±100 for the full control effect; nearly all actives have a fitted effect of over 60% in size
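Activity measured as NADH fluorescence gain (360/450 nm), taken as the change between first and last reads of a 4-min kinetic run. Conditions: pH 9.0 Tris buffer, 20 nM E. coli-expressed His-tagged enzyme, 1 mM NAD+, 90 uM beta-hydroxybutyryl-CoA; 15-min compound preincubation.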
4MU fluor: 4-MU region autofluorescence. AID 589. actives 11% (n = 59,000). compound autofluorescence, 340/450 nm, 4-MU equivalents; active compounds read high. max dye-equivalent concentration, M; in the data active = max dye-equivalent concentration above about 10 nM; inconclusive = mostly about 1.1 nM to 9.6 nM
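Compounds in 100 mM Tris, pH 8.0, incubated 15 min at room temperature, then fluorescence read at 340 nm excitation/450 nm emission. Signal converted to 4-MU dye-equivalent concentration using an on-plate six-point 4-MU standard curve.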
* marks the source's active call; other numbers are inactive results; i = inactive; ? = inconclusive; . = no result shown. An excerpt weighted towards active compounds, which were near 13% of everything screened. Unless noted, calls follow the shape of the dose curve; as a rule, active = well fitted curve in the direction sought with a large enough effect; inconclusive = small, poorly fitted or top-dose-only effect, or another doubt; inactive = no such curve, though single readings can be large; an effect the other way counts as inactive or inconclusive.

SMILES	A350 fluor	AID923	GBA activity	HSD17B inhib	HADH2 inhib	4MU fluor
Cc1cc(C)c2nc(-c3ccccn3)cc(C(=O)Nc3cc(C)on3)c2c1	2.89e-08M*	0.3%	>76.9	25.1µM*	?	3.77e-08M*
COC(=O)[C@@]1(Cc2ccc(F)cc2)[C@H]2c3cc(C(=O)N4CCCC4)n(CCO)c3C[C@H]2CN1C(=O)c1ccccc1	.	-4.2%	.	25.1µM*	11.4%	.
COc1cc(C(=O)N(Cc2cc3ccccc3[nH]c2=O)CC2CCCO2)cc(OC)c1OC (centres undefined)	i	0.5%	>76.9	-12.3%	-3.7%	i
O=C(c1cc(C(F)(F)F)cc(C(F)(F)F)c1)N1CCC2(CC1)CN(c1ccccc1)C2	i	-2.6%	.	-7.5%	?	i
CCOc1ccc2c(C)c(C(=O)O)oc2c1OCC	i	1.0%	>76.9	31.6µM*	?	i
Cc1csc2ncc(C(=O)NCc3ccco3)c(=O)n12	2.13e-07M*	1.4%	>76.9	25.1µM*	31.6µM*	2.35e-07M*
Cc1ccc(-c2csc(NC(=O)c3ccno3)n2)cc1	i	-1.0%	>76.9	25.1µM*	20µM*	i
CC(=O)N1CCC2(CCCN(c3ccc(-c4ccccc4)cc3)C2)CC1	i	4.1%	.	25.1µM*	-21.8%	i
